# From PMC7862700, “An all-to-all approach to the identification of sequence-specific readers for epigenetic DNA modifications on cytosine”
# Legend:
# Assay in all cases: DAPPL (digital affinity profiling via proximity ligation, sequencing); 10 mM Tris-HCl pH 7.5, 50 mM NaCl, 1 mM DTT, 4% glycerol, room temperature, 30 min; GST-TFs on glutathione beads, 16-mer random dsDNA library, 0.1% formaldehyde crosslink after washing; high values mean tight binding
# FEV = target: T1, FEV (Homo sapiens, UniProt Q99581 1-238); details: protein: recombinant; tags: N-terminal GST; dsDNA, one strand shown
# T1 sequence: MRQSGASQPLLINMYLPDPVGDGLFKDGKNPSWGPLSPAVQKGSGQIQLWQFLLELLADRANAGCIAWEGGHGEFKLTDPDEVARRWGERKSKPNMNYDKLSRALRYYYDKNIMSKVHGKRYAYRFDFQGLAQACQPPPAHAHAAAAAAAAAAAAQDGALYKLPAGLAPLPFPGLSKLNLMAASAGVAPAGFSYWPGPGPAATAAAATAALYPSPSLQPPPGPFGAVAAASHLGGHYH
# In short: (§1)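 Human transcription factors carrying a GST fusion were produced in yeast, bound to glutathione beads, tagged with DNA barcodes and pooled together with a tag-only sample. Each pool was held with 200 nmole of a random double-stranded 16-mer DNA library in Tris/NaCl/DTT/glycerol buffer for 30 min at room temperature, then washed, crosslinked in 0.1% formaldehyde, proximity-ligated with BsaI/T4 ligase (1 h, 37 °C), PCR-amplified and sequenced on an Illumina NextSeq500. Binding signal is the read frequency of each hexamer for a given factor divided by its frequency in the tag-only sample.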
# ETV5 = ETV5 (Homo sapiens, UniProt P41161 1-510); details: protein: recombinant; tags: N-terminal GST; dsDNA, one strand shown
# Chain of ETV5 (P41161 whole entry): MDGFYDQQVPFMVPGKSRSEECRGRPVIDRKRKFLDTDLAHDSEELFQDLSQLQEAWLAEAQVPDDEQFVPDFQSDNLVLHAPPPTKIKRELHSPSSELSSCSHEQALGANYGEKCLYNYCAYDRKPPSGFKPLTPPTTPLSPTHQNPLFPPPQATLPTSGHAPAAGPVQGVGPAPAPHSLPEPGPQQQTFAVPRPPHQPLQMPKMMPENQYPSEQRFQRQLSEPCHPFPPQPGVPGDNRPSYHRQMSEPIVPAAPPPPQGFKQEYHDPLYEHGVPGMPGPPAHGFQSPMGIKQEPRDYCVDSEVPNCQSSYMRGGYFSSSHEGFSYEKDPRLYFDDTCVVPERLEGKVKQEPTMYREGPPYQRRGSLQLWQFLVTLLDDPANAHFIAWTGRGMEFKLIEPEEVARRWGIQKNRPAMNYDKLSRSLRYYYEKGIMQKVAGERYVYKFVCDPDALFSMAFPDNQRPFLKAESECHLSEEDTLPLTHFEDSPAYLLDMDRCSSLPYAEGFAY
# In short: as §1
# HSF1 = HSF1 (Homo sapiens, UniProt Q00613 1-529); details: protein: recombinant; tags: N-terminal GST; chain copies: 3; dsDNA, one strand shown
# Chain of HSF1 (Q00613 whole entry): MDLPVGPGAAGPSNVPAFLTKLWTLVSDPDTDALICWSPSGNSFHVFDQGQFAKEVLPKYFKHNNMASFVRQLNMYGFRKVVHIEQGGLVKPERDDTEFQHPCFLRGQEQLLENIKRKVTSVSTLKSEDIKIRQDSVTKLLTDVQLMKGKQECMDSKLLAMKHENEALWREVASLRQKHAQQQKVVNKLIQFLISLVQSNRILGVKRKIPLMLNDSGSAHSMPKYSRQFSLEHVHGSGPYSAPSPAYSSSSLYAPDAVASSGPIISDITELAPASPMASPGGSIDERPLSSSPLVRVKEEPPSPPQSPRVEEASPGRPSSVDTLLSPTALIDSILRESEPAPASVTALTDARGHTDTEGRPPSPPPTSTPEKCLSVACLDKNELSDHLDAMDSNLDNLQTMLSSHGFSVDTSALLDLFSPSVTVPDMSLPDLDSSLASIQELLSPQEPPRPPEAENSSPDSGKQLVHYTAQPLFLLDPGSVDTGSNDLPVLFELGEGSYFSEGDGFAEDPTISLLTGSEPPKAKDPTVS
# In short: as §1
# ELF4 = ELF4 (Homo sapiens, UniProt Q99607 1-663); details: protein: recombinant; tags: N-terminal GST; dsDNA, one strand shown
# Chain of ELF4 (Q99607 whole entry): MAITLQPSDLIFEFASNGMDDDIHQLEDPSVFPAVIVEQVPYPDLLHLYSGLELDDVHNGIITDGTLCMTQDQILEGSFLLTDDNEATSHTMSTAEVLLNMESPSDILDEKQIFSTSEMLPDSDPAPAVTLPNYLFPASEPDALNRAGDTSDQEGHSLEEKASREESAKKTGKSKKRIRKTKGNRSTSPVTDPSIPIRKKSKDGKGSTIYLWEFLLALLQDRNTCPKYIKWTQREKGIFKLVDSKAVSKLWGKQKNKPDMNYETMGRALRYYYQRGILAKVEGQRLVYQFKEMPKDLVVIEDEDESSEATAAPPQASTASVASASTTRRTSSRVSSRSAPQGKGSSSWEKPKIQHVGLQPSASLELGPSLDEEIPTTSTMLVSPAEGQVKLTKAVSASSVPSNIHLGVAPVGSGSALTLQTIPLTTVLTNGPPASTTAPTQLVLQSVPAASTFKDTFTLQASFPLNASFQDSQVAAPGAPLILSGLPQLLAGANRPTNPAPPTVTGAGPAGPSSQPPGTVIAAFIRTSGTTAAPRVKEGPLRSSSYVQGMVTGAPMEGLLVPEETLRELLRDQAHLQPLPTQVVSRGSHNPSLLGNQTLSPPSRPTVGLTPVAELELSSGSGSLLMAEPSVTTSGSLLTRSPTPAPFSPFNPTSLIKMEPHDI
# In short: as §1
# ELK4 = target: T2, ELK4 (Homo sapiens, UniProt P28324-2 1-405); details: protein: recombinant; tags: N-terminal GST; dsDNA, one strand shown
# T2 sequence: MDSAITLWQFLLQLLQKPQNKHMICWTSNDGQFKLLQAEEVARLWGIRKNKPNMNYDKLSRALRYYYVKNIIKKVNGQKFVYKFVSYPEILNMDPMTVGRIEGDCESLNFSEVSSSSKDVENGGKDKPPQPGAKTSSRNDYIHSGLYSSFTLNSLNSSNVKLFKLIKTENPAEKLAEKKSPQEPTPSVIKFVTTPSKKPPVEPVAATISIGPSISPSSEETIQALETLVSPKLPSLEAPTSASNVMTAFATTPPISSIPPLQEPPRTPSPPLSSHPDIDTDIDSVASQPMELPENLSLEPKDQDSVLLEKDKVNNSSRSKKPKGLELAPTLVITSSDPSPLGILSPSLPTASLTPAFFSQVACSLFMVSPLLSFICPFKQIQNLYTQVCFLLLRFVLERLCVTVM
# In short: as §1
# ETV2 = target: T3, ETV2 (Homo sapiens, UniProt O00321 1-342); details: protein: recombinant; tags: N-terminal GST; dsDNA, one strand shown
# T3 sequence: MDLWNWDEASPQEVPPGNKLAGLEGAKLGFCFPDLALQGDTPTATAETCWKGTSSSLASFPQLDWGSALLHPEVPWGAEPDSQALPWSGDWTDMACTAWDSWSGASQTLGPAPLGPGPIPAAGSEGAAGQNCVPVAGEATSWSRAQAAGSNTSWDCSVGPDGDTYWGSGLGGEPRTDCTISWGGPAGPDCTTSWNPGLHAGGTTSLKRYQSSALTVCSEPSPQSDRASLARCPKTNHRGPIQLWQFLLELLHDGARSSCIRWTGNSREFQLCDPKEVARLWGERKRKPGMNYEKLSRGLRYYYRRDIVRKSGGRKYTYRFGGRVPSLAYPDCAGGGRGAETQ
# In short: as §1
# ELF3 = target: T4, ELF3 (Homo sapiens, UniProt P78545 1-371); details: protein: recombinant; tags: N-terminal GST; dsDNA, one strand shown
# T4 sequence: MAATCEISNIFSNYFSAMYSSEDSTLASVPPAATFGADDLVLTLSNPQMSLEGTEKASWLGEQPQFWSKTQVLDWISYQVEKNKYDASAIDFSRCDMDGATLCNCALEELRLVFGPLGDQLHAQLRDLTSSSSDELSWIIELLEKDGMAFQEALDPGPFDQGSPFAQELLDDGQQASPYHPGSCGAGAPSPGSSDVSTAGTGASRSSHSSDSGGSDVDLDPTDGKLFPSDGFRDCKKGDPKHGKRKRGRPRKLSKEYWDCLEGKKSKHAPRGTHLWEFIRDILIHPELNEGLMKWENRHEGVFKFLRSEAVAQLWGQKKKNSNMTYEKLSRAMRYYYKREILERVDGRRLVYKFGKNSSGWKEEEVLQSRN
# In short: as §1
# CRX = CRX (Homo sapiens, UniProt O43186 1-299); details: protein: recombinant; tags: N-terminal GST; dsDNA, one strand shown
# Chain of CRX (O43186 whole entry): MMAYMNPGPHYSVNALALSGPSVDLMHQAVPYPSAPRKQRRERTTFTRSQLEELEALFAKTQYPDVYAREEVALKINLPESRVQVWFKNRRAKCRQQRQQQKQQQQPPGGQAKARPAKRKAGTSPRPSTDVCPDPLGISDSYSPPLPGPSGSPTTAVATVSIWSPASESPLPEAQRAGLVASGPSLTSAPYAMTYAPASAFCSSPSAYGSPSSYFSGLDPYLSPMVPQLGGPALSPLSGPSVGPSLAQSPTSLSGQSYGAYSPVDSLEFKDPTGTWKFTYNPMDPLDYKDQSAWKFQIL
# In short: as §1
# ETV1 = ETV1 (Homo sapiens, UniProt P50549 1-477); details: protein: recombinant; tags: N-terminal GST; dsDNA, one strand shown
# Chain of ETV1 (P50549 whole entry): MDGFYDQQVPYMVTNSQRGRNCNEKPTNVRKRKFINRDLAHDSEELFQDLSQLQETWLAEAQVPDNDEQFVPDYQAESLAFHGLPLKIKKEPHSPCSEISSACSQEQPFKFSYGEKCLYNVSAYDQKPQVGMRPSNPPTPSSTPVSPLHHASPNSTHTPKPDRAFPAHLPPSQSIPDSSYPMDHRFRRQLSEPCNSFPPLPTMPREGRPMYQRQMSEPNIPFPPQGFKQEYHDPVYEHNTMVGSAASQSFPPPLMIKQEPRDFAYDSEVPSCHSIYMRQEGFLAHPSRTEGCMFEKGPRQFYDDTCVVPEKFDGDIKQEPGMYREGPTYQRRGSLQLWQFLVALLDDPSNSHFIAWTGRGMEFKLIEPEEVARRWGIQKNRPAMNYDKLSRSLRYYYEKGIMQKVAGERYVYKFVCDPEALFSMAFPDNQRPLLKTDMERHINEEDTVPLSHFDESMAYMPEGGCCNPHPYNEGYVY
# In short: as §1
Sequence,binding signal (FEV),binding signal (ETV5),binding signal (HSF1),binding signal (ELF4),binding signal (ELK4),binding signal (ETV2),binding signal (ELF3),binding signal (CRX),binding signal (ETV1)
TCAAAG,"1.1 fold enrichment (6-mer frequency, TF over GST control)","1.08 fold enrichment (6-mer frequency, TF over GST control)","1.17 fold enrichment (6-mer frequency, TF over GST control)","1.14 fold enrichment (6-mer frequency, TF over GST control)","1.21 fold enrichment (6-mer frequency, TF over GST control)","1.03 fold enrichment (6-mer frequency, TF over GST control)","1.16 fold enrichment (6-mer frequency, TF over GST control)","1.32 fold enrichment (6-mer frequency, TF over GST control)","1.13 fold enrichment (6-mer frequency, TF over GST control)"
TTACGC,"1.1 fold enrichment (6-mer frequency, TF over GST control)","1.19 fold enrichment (6-mer frequency, TF over GST control)","1.39 fold enrichment (6-mer frequency, TF over GST control)","1.19 fold enrichment (6-mer frequency, TF over GST control)","1.04 fold enrichment (6-mer frequency, TF over GST control)","1.16 fold enrichment (6-mer frequency, TF over GST control)","1.01 fold enrichment (6-mer frequency, TF over GST control)","1.81 fold enrichment (6-mer frequency, TF over GST control)","1.13 fold enrichment (6-mer frequency, TF over GST control)"
AAGACT,"1.08 fold enrichment (6-mer frequency, TF over GST control)","1.09 fold enrichment (6-mer frequency, TF over GST control)","1.23 fold enrichment (6-mer frequency, TF over GST control)","1.14 fold enrichment (6-mer frequency, TF over GST control)","1.06 fold enrichment (6-mer frequency, TF over GST control)","1.07 fold enrichment (6-mer frequency, TF over GST control)","1.1 fold enrichment (6-mer frequency, TF over GST control)","1.36 fold enrichment (6-mer frequency, TF over GST control)","1.02 fold enrichment (6-mer frequency, TF over GST control)"
AAGCCC,"1.06 fold enrichment (6-mer frequency, TF over GST control)","1.04 fold enrichment (6-mer frequency, TF over GST control)","1.22 fold enrichment (6-mer frequency, TF over GST control)","1.04 fold enrichment (6-mer frequency, TF over GST control)","1.06 fold enrichment (6-mer frequency, TF over GST control)","1.11 fold enrichment (6-mer frequency, TF over GST control)","1.04 fold enrichment (6-mer frequency, TF over GST control)","1.54 fold enrichment (6-mer frequency, TF over GST control)","1.06 fold enrichment (6-mer frequency, TF over GST control)"
TAAAGA,"1.09 fold enrichment (6-mer frequency, TF over GST control)","1.07 fold enrichment (6-mer frequency, TF over GST control)","1.56 fold enrichment (6-mer frequency, TF over GST control)","1.07 fold enrichment (6-mer frequency, TF over GST control)","1.11 fold enrichment (6-mer frequency, TF over GST control)","1.13 fold enrichment (6-mer frequency, TF over GST control)","1.2 fold enrichment (6-mer frequency, TF over GST control)","1.85 fold enrichment (6-mer frequency, TF over GST control)","1.11 fold enrichment (6-mer frequency, TF over GST control)"
ATTGAA,–,"1.05 fold enrichment (6-mer frequency, TF over GST control)","1.01 fold enrichment (6-mer frequency, TF over GST control)","1.01 fold enrichment (6-mer frequency, TF over GST control)","1.06 fold enrichment (6-mer frequency, TF over GST control)","1 fold enrichment (6-mer frequency, TF over GST control)","1.07 fold enrichment (6-mer frequency, TF over GST control)","1.06 fold enrichment (6-mer frequency, TF over GST control)","1.15 fold enrichment (6-mer frequency, TF over GST control)"
TTTAGG,"1.09 fold enrichment (6-mer frequency, TF over GST control)","1.06 fold enrichment (6-mer frequency, TF over GST control)","1.25 fold enrichment (6-mer frequency, TF over GST control)","1.05 fold enrichment (6-mer frequency, TF over GST control)","1.11 fold enrichment (6-mer frequency, TF over GST control)","1.09 fold enrichment (6-mer frequency, TF over GST control)","1.09 fold enrichment (6-mer frequency, TF over GST control)","1.5 fold enrichment (6-mer frequency, TF over GST control)","1.13 fold enrichment (6-mer frequency, TF over GST control)"
AAGGTA,"1.02 fold enrichment (6-mer frequency, TF over GST control)","1.11 fold enrichment (6-mer frequency, TF over GST control)","1.11 fold enrichment (6-mer frequency, TF over GST control)","1.1 fold enrichment (6-mer frequency, TF over GST control)","1.14 fold enrichment (6-mer frequency, TF over GST control)","1.07 fold enrichment (6-mer frequency, TF over GST control)","1.16 fold enrichment (6-mer frequency, TF over GST control)","1.05 fold enrichment (6-mer frequency, TF over GST control)","1.11 fold enrichment (6-mer frequency, TF over GST control)"
ATTAGG,"1.01 fold enrichment (6-mer frequency, TF over GST control)","1.11 fold enrichment (6-mer frequency, TF over GST control)","1.57 fold enrichment (6-mer frequency, TF over GST control)","1.07 fold enrichment (6-mer frequency, TF over GST control)","1.06 fold enrichment (6-mer frequency, TF over GST control)","1.05 fold enrichment (6-mer frequency, TF over GST control)","1.04 fold enrichment (6-mer frequency, TF over GST control)","2.38 fold enrichment (6-mer frequency, TF over GST control)","1.01 fold enrichment (6-mer frequency, TF over GST control)"
AATCCA,"1.11 fold enrichment (6-mer frequency, TF over GST control)","1.07 fold enrichment (6-mer frequency, TF over GST control)","1.78 fold enrichment (6-mer frequency, TF over GST control)","1.12 fold enrichment (6-mer frequency, TF over GST control)","1.18 fold enrichment (6-mer frequency, TF over GST control)","1.03 fold enrichment (6-mer frequency, TF over GST control)","1.1 fold enrichment (6-mer frequency, TF over GST control)","2.33 fold enrichment (6-mer frequency, TF over GST control)","1.12 fold enrichment (6-mer frequency, TF over GST control)"
AAAGCT,"1.1 fold enrichment (6-mer frequency, TF over GST control)","1.08 fold enrichment (6-mer frequency, TF over GST control)","1.32 fold enrichment (6-mer frequency, TF over GST control)","1.06 fold enrichment (6-mer frequency, TF over GST control)","1.13 fold enrichment (6-mer frequency, TF over GST control)","1.01 fold enrichment (6-mer frequency, TF over GST control)","1.2 fold enrichment (6-mer frequency, TF over GST control)","1.64 fold enrichment (6-mer frequency, TF over GST control)","1.06 fold enrichment (6-mer frequency, TF over GST control)"
CGATGA,–,"1.05 fold enrichment (6-mer frequency, TF over GST control)","1.02 fold enrichment (6-mer frequency, TF over GST control)","1.06 fold enrichment (6-mer frequency, TF over GST control)","1.01 fold enrichment (6-mer frequency, TF over GST control)",–,–,–,–
CTAGTA,"1.04 fold enrichment (6-mer frequency, TF over GST control)","1.08 fold enrichment (6-mer frequency, TF over GST control)","1.86 fold enrichment (6-mer frequency, TF over GST control)","1.07 fold enrichment (6-mer frequency, TF over GST control)","1.09 fold enrichment (6-mer frequency, TF over GST control)","1.1 fold enrichment (6-mer frequency, TF over GST control)","1.18 fold enrichment (6-mer frequency, TF over GST control)","1.38 fold enrichment (6-mer frequency, TF over GST control)","1.04 fold enrichment (6-mer frequency, TF over GST control)"
TGCAAA,"1.12 fold enrichment (6-mer frequency, TF over GST control)","1.09 fold enrichment (6-mer frequency, TF over GST control)","1.06 fold enrichment (6-mer frequency, TF over GST control)","1.13 fold enrichment (6-mer frequency, TF over GST control)","1.14 fold enrichment (6-mer frequency, TF over GST control)","1.08 fold enrichment (6-mer frequency, TF over GST control)","1.2 fold enrichment (6-mer frequency, TF over GST control)","1.01 fold enrichment (6-mer frequency, TF over GST control)","1.14 fold enrichment (6-mer frequency, TF over GST control)"
ACAAGC,"1.09 fold enrichment (6-mer frequency, TF over GST control)","1.12 fold enrichment (6-mer frequency, TF over GST control)","1.01 fold enrichment (6-mer frequency, TF over GST control)","1.13 fold enrichment (6-mer frequency, TF over GST control)","1.12 fold enrichment (6-mer frequency, TF over GST control)","1.06 fold enrichment (6-mer frequency, TF over GST control)","1.07 fold enrichment (6-mer frequency, TF over GST control)","1.07 fold enrichment (6-mer frequency, TF over GST control)","1.16 fold enrichment (6-mer frequency, TF over GST control)"
